According to PubChem BioAssay (NCATS):
Inconclusive results are not listed. A call without a number means that no potency is given here. Calls of active or inactive are those of the source. Calls come from the whole dose curve; tested in HEK293 reporter line.

Assay: qHTS for Inhibitors of the Functional Ribonucleoprotein Complex (vRNP) of Lassa (LASV) Arenavirus: LASV Primary Screen - GLuc reporter signal (AID 1347082); note: nearly all actives have a fitted effect of over 60% in size
Settings: LASV minigenome vRNP, Gaussia luciferase reporter; series mostly up to 57.5 µM

| Structure (SMILES) | Potency |
| --- | --- |
| COc1ccc(C(Cl)=C(c2ccc(OC)cc2)c2ccc(OC)cc2)cc1 | inactive |
| NCc1ccccc1Sc1ccccc1CO | inactive |
| O=C(CCCN1CCN(c2ccccn2)CC1)c1ccc(F)cc1 | inactive |
| CCN1CCN(c2cc(-c3ccc(F)cc3)c3c(n2)CCCCCC3)CC1 | inactive |
| O=C1OC(c2ccc(O)cc2)(c2ccc(O)cc2)c2ccccc21 | inactive |
| Clc1ccccc1-c1nc(-c2ccncc2)no1 | inactive |
| NCCNC(=O)c1ccc(Cl)cn1 | inactive |
| Oc1ccc(Cl)cc1Sc1cc(Cl)ccc1O | inactive |
| CCOC(=O)c1c(N)sc2c1CCN(Cc1ccccc1)C2 | inactive |
| OC[C@H]1O[C@@H](O[C@@H]2[C@@H](CO)O[C@](O)(CO)[C@H]2O)[C@H](O)[C@@H](O)[C@H]1O | inactive |
| C[N+]12CCC(CC1)C(OC(=O)C(O)(c1ccccc1)c1ccccc1)C2 (centres undefined) | inactive |
| COC1=C(OC)C(=O)C(CCCCCCCCCCO)=C(C)C1=O | inactive |
| O=C1NCN(c2ccccc2)C12CCN(CCCC(c1ccc(F)cc1)c1ccc(F)cc1)CC2 | inactive |
| Cc1ccc(Cl)c(OCC(O)CNC(C)(C)C)c1 (centres undefined) | inactive |
| Cc1c(Cn2ccnc2)c2ccccc2n1CCC(=O)O | inactive |
| Clc1ccc(Cn2c(CN3CCCC3)nc3ccccc32)cc1 | inactive |
| COc1cc2c(cc1OC)-c1cc(=Nc3c(C)cc(C)cc3C)n(C)c(=O)n1CC2 | inactive |
| CCCC(=O)O[C@]1(C(=O)CCl)[C@@H](C)C[C@H]2[C@@H]3CCC4=CC(=O)C=C[C@]4(C)[C@@]3(F)C(=O)C[C@@]21C | inactive |
| NS(=O)(=O)c1cc2c(cc1Cl)CN(C1CCCCC1)C2=O | inactive |
| Oc1ccc(C(O)CNCCCCCCNCC(O)c2ccc(O)c(O)c2)cc1O (centres undefined) | inactive |

| Structure (SMILES) | Potency |
| --- | --- |
| O=C(O)Cc1ccc(CCNS(=O)(=O)c2ccc(Cl)cc2)cc1 | inactive |
| O=C(NN1CCCC1)NS(=O)(=O)c1ccc(Cl)cc1 | inactive |
| COc1cc(C(=O)NCCCCCC(=O)O)cc(OC)c1OC | inactive |
| c1ccc(CCNc2nc(-c3ccccc3)cs2)cc1 | inactive |
| Cn1c(=O)c2c(ncn2C)n(C)c1=O | inactive |
| CN1[C@@H]2CC[C@H]1CC(OC(=O)c1c[nH]c3ccccc13)C2 (some centres undefined) | inactive |
| CN(C)CCOC1=Cc2ccccc2Sc2ccc(Cl)cc21 | inactive |
| CO/N=C(\C(=O)O)c1csc(NC(=O)CCl)n1 | inactive |
| CCOC(=O)c1ccc(OC(=O)CCCCCN=C(N)N)cc1 | inactive |
| CC(=O)OCC(=O)[C@@]1(O)CCC2C3CCC4=CC(=O)CC[C@]4(C)C3[C@@H](O)C[C@@]21C (some centres undefined) | inactive |
| CCCCNc1ccc(C(=O)OCCN(C)C)cc1 | inactive |
| Nc1c(CC(=O)O)cccc1C(=O)c1ccc(Br)cc1 | inactive |
| NNC(=O)CP(=O)(c1ccccc1)c1ccccc1 | inactive |
| CC(=O)OC/C=C(C)/C=C/C=C(C)/C=C/C1=C(C)CCCC1(C)C | inactive |
| c1ccc([C@H]2CN3CCSC3=N2)cc1 | inactive |
| CCCCN(CCCC)CCC(O)c1cc2c(Cl)cc(Cl)cc2c2cc(C(F)(F)F)ccc12 (centres undefined) | inactive |
| C=C(C)C(=O)OCC(O)CO (centres undefined) | inactive |
| CCCCCCCCCCCCCCCCC(C(=O)O)C(O)(CC(=O)O)C(=O)O (centres undefined) | inactive |
| CCn1cc(C(=O)O)c(=O)c2cc(F)c(N3CCNCC3)nc21 | inactive |
